Screening data deposited in PubChem by The Scripps Research Institute Molecular Screening Center.
Shown are actives, neighbours in structure and some others; about 5.7% of the full set was active somewhere.
DAX1 inh-1 – DAX1 (NR0B1) inhibitors on StAR promoter, primary screen, cell-based, luminescence, SF-1 (NR5A1), full-length DAX-1; actives 1.1% (n = 370,000); HEK293T StAR-luciferase reporter, SF-1/DAX-1 repression relief; inhibition, % at 6.8 µM; AID 652010, 2013;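 active = inhibition above the mean over all tested compounds plus 3 SD, cut at about 3.6% in these data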;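 also: 0% = DAX-1 cells with DMSO and 100% = cells lacking DAX-1 with DMSO; higher inhibition means more luminescence from relief of DAX-1 repression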
AHR activator – AHR activators, primary screen, cell-based, luminescence, luciferase reporter, human | Aryl hydrocarbon receptor (Homo sapiens), P35869 | AHR-responsive luciferase reporter cells | activation, % at 5 µM | actives 2.5% (n = 320,000) | AID 2796, 2010; in the data active = activation above about 47%;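 also: 0% = vehicle wells and 100% = reference agonist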
Target sequence (P35869 whole entry, looked up): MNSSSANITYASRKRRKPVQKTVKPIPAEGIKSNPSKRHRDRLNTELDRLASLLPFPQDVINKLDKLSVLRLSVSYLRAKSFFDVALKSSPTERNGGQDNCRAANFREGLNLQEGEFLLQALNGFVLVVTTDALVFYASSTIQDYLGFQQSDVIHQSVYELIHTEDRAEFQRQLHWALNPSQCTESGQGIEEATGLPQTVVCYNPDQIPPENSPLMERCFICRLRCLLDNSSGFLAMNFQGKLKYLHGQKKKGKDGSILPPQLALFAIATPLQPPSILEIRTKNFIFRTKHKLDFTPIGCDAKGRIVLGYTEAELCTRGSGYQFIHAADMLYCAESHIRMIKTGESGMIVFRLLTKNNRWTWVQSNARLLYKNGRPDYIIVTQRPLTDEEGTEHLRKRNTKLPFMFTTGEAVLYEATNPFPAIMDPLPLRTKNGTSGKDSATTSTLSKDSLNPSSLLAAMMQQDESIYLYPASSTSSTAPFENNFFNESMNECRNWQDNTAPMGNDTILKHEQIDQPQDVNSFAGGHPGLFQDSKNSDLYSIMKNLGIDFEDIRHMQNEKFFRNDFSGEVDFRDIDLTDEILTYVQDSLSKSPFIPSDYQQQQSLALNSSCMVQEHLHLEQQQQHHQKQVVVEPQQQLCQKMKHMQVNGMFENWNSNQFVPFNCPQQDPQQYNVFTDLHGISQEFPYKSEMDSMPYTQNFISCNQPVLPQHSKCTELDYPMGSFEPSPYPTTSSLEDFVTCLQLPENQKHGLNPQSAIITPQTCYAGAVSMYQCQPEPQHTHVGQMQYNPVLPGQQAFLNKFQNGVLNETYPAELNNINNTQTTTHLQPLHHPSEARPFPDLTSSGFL
ssDAF-12 act – S. stercoralis DAF-12 nuclear receptor activators, primary screen, cell-based, luminescence, HEK293, GRIP1 co-expression, lit1-tk-luc | Nuclear hormone receptor DAF-12 (Strongyloides stercoralis) | HEK293 ssDAF-12/GRIP1 lit1-tk-luc reporter; % of 3 µM dafachronic acid response | activation, % at 6.8 µM | actives 1% (n = 370,000);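 active = activation above the mean over all tested compounds plus 3 SD, cut at about 0.9% in these data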;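 also: 0% = DMSO-only wells and 100% = 3 µM delta7-dafachronic acid wells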
hcDAF12 agonist – H. contortus DAF-12 nuclear receptor activators, primary screen, cell-based, luminescence, HEK293, lit1-tk-luc reporter; HEK293 hcDAF-12 lit1-tk-luc reporter; 0% DMSO, 100% Δ7-dafachronic acid; activation, % at 6.8 µM; actives 1.4% (n = 370,000); AID 652067, 2013;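 active = activation above the mean of all tested compounds plus 3 SD, cut at about 5.5% in these data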;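 also: 100% = response to 3 µM Δ7-dafachronic acid high control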
DAX1 inh-2 – DAX1 (NR0B1) inhibitors, primary screen, cell-based, HEK293, Gal4-DAX1, luciferase luminescence. Nuclear receptor subfamily 0 group B member 1 (Homo sapiens), P51843. HEK293 Gal4-DAX1 luciferase reporter. inhibition, % at 6.75 µM. actives 0.99% (n = 340,000). AID 504766, 2011;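 active = inhibition above the mean over all tested compounds plus 3 SD, cut at about 4.2% in these data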;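 also: 0% = DAX1-transfected cells with DMSO and 100% = empty-vector control cells with DMSO; inhibition shows as a rise in luminescence from relieved DAX1 repression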
hgDAF12 agonist – H. glycines DAF-12 receptor agonists, primary screen, cell-based, luminescence, HEK293, GAL4 fusion, UAS-luciferase; activation, % at 6.8 µM; HEK293 GAL4-hgDAF12 UAS-luciferase reporter, agonist luminescence; normalized to butyrate control; AID 687014, 2013; actives 1.8% (n = 370,000);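 active = activation above a cutoff set at the mean of all screened compounds plus 3 SD, cut at about 10% in these data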;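 also: 0% = DMSO wells and 100% = sodium butyrate wells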
hgDAF12 conf – H. glycines DAF-12 receptor agonists, confirmation, cell-based, luminescence, HEK293, GAL4-LBD fusion; shares compounds with hgDAF12 agonist; actives 80% (n = 3,300); HEK293 GAL4-hgDAF12 luciferase reporter, agonist mode; percent of butyrate response; activation, % at 6.8 µM;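 active = mean activation over triplicate wells above the hit cutoff derived from the earlier primary screen, cut at about 11% in these data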;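 also: 0% = DMSO low control and 100% = 2 mM sodium butyrate high control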
LXR ag 2 – LXR agonists, Gal4 luciferase reporter, confirmation, counter-screen for hgDAF-12 agonist project, cell-based, luminescence, HEK293, H. glycines campaign. 3,300 tested, under 10 active. activation, % at 6.8 µM. shares compounds with hgDAF12 agonist. 24 h;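 active = mean activation of the triplicate above a set limit carried over from the primary screen, none filed active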
* = called active by the depositor; · = not tested or not shown.

SMILES	DAX1 inh-1	AHR activator	ssDAF-12 act	hcDAF12 agonist	DAX1 inh-2	hgDAF12 agonist	hgDAF12 conf	LXR ag 2
O=C(NCCCN1CCOCC1)c1cc(-c2cccs2)on1	-1.0	19.1	0.5	3.6	2.7	24.3*	46.3*	0.3
O=C(N/N=C/c1ccc(N2CCOCC2)cc1)c1cccs1	4.4*	16.8	-0.7	3.1	0.9	19.8*	14.0*	0.6
Cc1cc(C(=O)NCCc2ccccc2)ccc1[N+](=O)[O-]	3.1	-0.2	0.2	5.5	2.7	13.3*	11.8*	0.5
COCC1CCN(Cc2nc(-c3cccs3)no2)C1 (stereo not given)	3.5	18.2	0.7	3.2	·	21.5*	10.0	0.3
CNC(C)C#Cc1ccc2oc3cc(C)c(C)cc3c(=O)c2c1 (stereo not given)	0.3	-8.1	-0.3	1.7	-0.3	6.0	·	·
Cc1ccc(S(=O)(=O)NNC(=O)c2cccnc2)cc1	0.7	0.6	-0.1	-0.3	1.2	0.4	·	·
O=C(NNC1=C(C(=O)C(F)(F)F)CCC1)c1cccc(O)c1	4.3*	19.8	-0.3	1.7	2.5	13.4*	5.7	0.0
COc1ccc(Br)c(/C=N/NC(=O)COc2ccc(-c3ccccc3)cc2)c1	0.2	23.7	-1.3	1.1	0.0	0.1	·	·
c1ccc(CNn2nnc3ccccc32)cc1	1.9	·	-0.6	-1.1	·	13.9*	11.5*	0.3
CN1CCN(C(c2ccc(Br)cc2)c2cc(Cl)c3cccnc3c2O)CC1 (stereo not given)	-0.4	9.9	-0.9	3.8	-0.2	-5.7	·	·
O=C(Nc1ccc(F)c(F)c1)C1CCCN1S(=O)(=O)c1ccc(F)cc1 (stereo not given)	-2.7	2.2	-0.6	0.1	-0.1	3.0	·	·
Cc1ccc2nc(C(C)(C)C)c(Cc3cccc(F)c3)n2c1	3.7*	·	2.2*	3.5	·	16.2*	5.3	0.2
O=C(CO)c1c[nH]c2ccccc12	0.2	·	-0.2	3.2	·	6.3	·	·
O=C(Nc1ccccc1Br)c1ccc2nccnc2c1	1.2	-1.9	-0.4	2.0	1.0	14.8*	10.5*	0.4
O=C(N/N=C/c1ccccc1Cl)c1cccc(F)c1	3.7*	1.3	0.3	3.1	1.5	16.5*	12.7*	0.5
Clc1ccc(COn2nnc3ccccc32)c(Cl)c1	4.0*	3.5	0.1	5.3	4.5*	13.6*	17.9*	0.6
C[C@H](CO)N1C[C@H](C)[C@@H](CN(C)S(=O)(=O)c2ccccc2C#N)OCc2cn(nn2)CCCC1=O	1.7	·	-0.8	-0.5	1.9	-1.2	·	·
COc1ccc(OC)c(C=NNC(=O)c2ccccc2NS(=O)(=O)c2cccs2)c1	-0.8	2.5	-1.0	-1.3	0.6	-2.6	·	·
Cc1cccc(/C=C\c2nc3ccccc3c(=O)[nH]2)c1	3.6*	2.0	0.5	5.3	0.6	15.0*	21.4*	0.9
CC(NC(=O)Cc1ccsc1)c1ccc(Cl)cc1Cl (stereo not given)	-0.2	-0.2	-0.9	-1.3	0.3	-0.3	·	·
